This is a sample that favours compounds with a hit; in the whole collection about 1.7% have one here.
Apoferritin bind: candidate novel general anesthetic via apoferritin binding; 350,000 tested, 0.074% active; P02791; apoferritin/1-aminoanthracene competitive binding, fluorescence; Potency, µM (titrated, usually from 77.5 µM), for inactives: top-dose activity change, negative = displacement, most hits filed as inhibitors; AID 485281; note: potency is the fitted concentration of half-maximal effect; % is set by controls: 0 for no effect and ±100 for the full control effect; nearly all actives have a fitted effect of over 20% in size
Target sequence (P02791 2-175 limits assumed): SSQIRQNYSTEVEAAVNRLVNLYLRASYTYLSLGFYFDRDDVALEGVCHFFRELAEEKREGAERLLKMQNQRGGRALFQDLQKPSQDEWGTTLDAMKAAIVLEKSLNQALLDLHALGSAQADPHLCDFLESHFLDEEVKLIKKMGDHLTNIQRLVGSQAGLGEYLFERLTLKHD
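Steps: apoferritin (10 uM) was premixed with half-saturated 1-AMA in PBS, compounds were pin-transferred, plates stood 10 min at room temperature, fluorescence was read at 380/535 nm, and curves were fitted with a Hill equation.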
12-LOX inh: ALOX12 (human) lipoxygenase inhibition | Potency, µM (series often up to 108 µM), inactives show at the highest dose activity change, negative = inhibition, hits mostly inhibitors | P18054 | 580,000 tested, 1.1% active | AID 1671190 | purified 12hLO, xylenol orange hydroperoxide absorbance; note: potency is the fitted concentration of half-maximal effect; % is set by controls: 0 for no effect and ±100 for the full control effect
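Purified human 12hLO (150 nM final) in 25 mM Hepes, 0.01% Triton X-100, pH 7.0 was preincubated 15 min at room temperature with compound. Then 40 uM arachidonic acid was added, 30 min. Hydroperoxide was read by Fe-XO absorbance ratio 573/405 nm.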
TrxR1 inh: blocks rat thioredoxin reductase 1; O89049; recombinant rTrxR1, NADPH fluorescence consumption, selenite substrate; Potency, µM (highest dose often 114 µM), for the others: at the highest dose activity change, negative = inhibition, actives largely listed as inhibitors; 390,000 tested, 1% active; AID 588453; note: potency is the fitted concentration of half-maximal effect; % is set by controls: 0 for no effect and ±100 for the full control effect; nearly all actives have a fitted effect of over 65% in size
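Rat TrxR1 (90 nM in the dispensed reagent) was pre-reduced with 400 uM NADPH for 5 min at room temperature, then incubated with compound for 15 min. After 400 uM selenite was added, NADPH fluorescence (Ex 340/Em 450 nm) was followed for 8 min.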
GRP78 ERSR act: inducers of ER stress response in human glioma cells. U87-MG GRP78 promoter luciferase reporter, 16 h. Potency, µM, for the others: at the top dose activation, hits mostly activators. 420,000 tested, 0.02% active; note: potency is the fitted concentration of half-maximal effect; series mostly up to about 76 µM; % of control where 0% means no effect; nearly all actives have a fitted effect of over 35% in size
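Stably transfected U87-MG glioma cells carrying a GRP78-based luciferase sensor; 16 h compound incubation. Luminescence end-point read 10 min after Bright-Glo addition at room temperature.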
IDH1 R132H inh: blocks human mutant IDH1 R132H enzyme; Potency, µM (highest dose often 76.6 µM), for inactives: top-dose activity change, negative = inhibition, most hits filed as inhibitors; IDH1-R132H enzyme, NADPH consumption, diaphorase/resazurin fluorescence; 390,000 tested, 0.093% active; AID 602179; note: potency is the fitted concentration of half-maximal effect; % is set by controls: 0 for no effect and ±100 for the full control effect; nearly all actives have a fitted effect of over 65% in size
Target sequence (O75874 whole entry R132H, stated change not applied): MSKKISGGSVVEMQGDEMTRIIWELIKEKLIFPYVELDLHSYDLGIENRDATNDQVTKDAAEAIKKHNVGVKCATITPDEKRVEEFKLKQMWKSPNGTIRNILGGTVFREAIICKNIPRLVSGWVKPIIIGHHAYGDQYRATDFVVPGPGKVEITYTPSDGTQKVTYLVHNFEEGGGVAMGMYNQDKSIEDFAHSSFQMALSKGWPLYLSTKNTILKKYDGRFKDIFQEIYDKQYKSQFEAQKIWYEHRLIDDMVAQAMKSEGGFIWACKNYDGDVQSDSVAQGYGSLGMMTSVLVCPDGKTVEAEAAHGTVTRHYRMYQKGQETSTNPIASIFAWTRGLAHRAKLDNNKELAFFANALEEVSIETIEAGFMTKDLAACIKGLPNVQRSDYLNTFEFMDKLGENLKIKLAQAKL
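IDH1-R132H (0.5 ug/mL dispensed) in pH 7.5 Tris buffer was preincubated 30 min with compound, then given a substrate mix of 0.016 mM NADPH and 2 mM alpha-KG for 80 min at room temperature; remaining NADPH was read by diaphorase/resazurin fluorescence.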
TrxR1 substrate: substrates of rat thioredoxin reductase 1; O89049; purified TrxR1 substrate turnover, NADPH consumption readout; Potency, µM (doses to about 114 µM), for the others: at the top dose activity change, negative = substrate turnover; 390,000 tested, 0.01% active; note: potency is the fitted concentration of half-maximal effect; % is set by controls: 0 for no effect and ±100 for the full control effect; nearly all actives have a fitted effect of over 50% in size
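Rat TrxR1, dispensed at 90 nM, was prereduced with 400 uM NADPH (final) for 5 min at ~22 deg C, then incubated with compound 15 min before 400 uM selenite. A first-read NADPH fluorescence drop versus no-compound background flagged substrates.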
Resorufin autofl: counter-screen for mutant IDH1 inhibitors: fluorescence interference; inhibition of signal, % at 51.2 µM; shares compounds with IDH1 R132H inh; 750 tested, under 10 active; Resorufin detection reagent fluorescence interference, cell-free;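 note: 0% = wells with normal resorufin and full inhibition = wells lacking resorufin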
IDH1 WT: inhibits human wild-type IDH1, mutant selectivity check | WT IDH1 enzyme, NADPH diaphorase/resazurin fluorescence | Potency, µM (highest dose often 115 µM), inactives show at the highest dose activity change, negative = inhibition, hits mostly inhibitors | 750 tested, 9% active | shares compounds with IDH1 R132H inh;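 note: potency is the fitted concentration of half-maximal effect; 0% = full WT IDH1 enzyme control and full inhibition = no enzyme wells; nearly all actives have a fitted effect of over 55% in size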
IDH1 R132H conf: mutant IDH1 (human) inhibition, confirmed. 750 tested, 83% active. Potency, µM (series often up to 76.6 µM), inactives show top-dose activity change, negative = inhibition, hits mostly inhibitors. shares compounds with IDH1 R132H inh. IDH1 R132H enzyme, NADPH diaphorase/resazurin fluorescence. AID 624002; note: potency is the fitted concentration of half-maximal effect; nearly all actives have a fitted effect of over 50% in size
* marks the source's active call; other numbers are inactive results; ? = inconclusive; nt = not tested or not shown; [ ] = remark or other dose. Calls come from the whole dose curve; as a rule, active = well fitted curve in the direction sought with a large enough effect; inconclusive = small, poorly fitted or top-dose-only effect, or another doubt; inactive = no such curve, though single readings can be large; an effect the other way counts as inactive or inconclusive.

SMILES	Apoferritin bind	12-LOX inh	TrxR1 inh	GRP78 ERSR act	IDH1 R132H inh	TrxR1 substrate	Resorufin autofl	IDH1 WT	IDH1 R132H conf
O=c1cc(N2CCCCC2)c(-c2ccccc2)nn1Cc1c(Cl)cccc1Cl	?	?	9%[57.1 µM]	-9%	21µM*	3%[57.1 µM]	4	9%	14µM*
Cc1ccc(/C=C/C(=O)c2ccc([N+](=O)[O-])o2)cc1	nt	-7%	6.3µM*	-9%	35µM*	-4%	-10	?	8.9µM*
COc1ccc(-c2n[nH]c3c2C(c2ccc(Cl)cc2Cl)NC3=O)cc1 (centres undefined)	-8%	?	11%	-9%	?	-5%	1	-9%	40µM*
O=C(CSc1nccn1Cc1ccccc1Cl)Nc1cccc(F)c1	nt	5%	nt	nt	nt	nt	nt	nt	nt
COc1ccc(C(=O)NCC(c2ccco2)N2CCc3ccccc3C2)cc1 (centres undefined)	nt	?	7%	-5%	2%	-2%	nt	nt	nt
COc1ccc(NS(=O)(=O)c2ccc(NC(=S)NC(=O)/C=C/c3ccccc3)cc2)nn1	-8%	-21%	?	-1%	?	-6%	-7	?	25µM*
COc1ccc(N2C(=O)CC(c3ccccc3)CC2=O)cc1	nt	6%	9%[57.1 µM]	-2%	-2%	4%[57.1 µM]	nt	nt	nt
NS(=O)(=O)c1ccc(NC(=O)c2cc3ncccn3n2)cc1	nt	-20%	nt	nt	nt	nt	nt	nt	nt
c1ccc(-c2noc(-c3cncnc3NCCc3cccs3)n2)cc1	nt	46%	nt	nt	nt	nt	nt	nt	nt
CC(=O)Nc1ccc(-c2csc(NCc3ccccc3)n2)cc1	?	?	6%[57.1 µM]	3%	9%	10%[57.1 µM]	nt	nt	nt
CSc1nc2c(c(=O)[nH]1)C(c1ccccc1Cl)CC(=O)N2 (centres undefined)	0%	-2%	10%	-4%	1%	-4%	nt	nt	nt
N#Cc1c2c(c(Nc3ccc(F)cc3)n3c1nc1ccccc13)CCCC2	nt	-8%	-5%	-3%	?	-8%	3	-1%	22µM*
C[C@H](CO)N1C[C@H](C)[C@@H](CN(C)Cc2ccc(Cl)c(Cl)c2)Oc2c(NC(=O)C3CC3)cccc2C1=O	nt	-15%	8%[57.1 µM]	-6%	?	-3%[57.1 µM]	-4	-9%	25µM*
N#Cc1nnn(-c2cc(Cl)cc(Cl)c2)c1N	4%	11%	11%	-2%	5%	3%	nt	nt	nt
Cc1ccc(C2c3c(-c4ccccc4O)n[nH]c3C(=O)N2Cc2ccncc2)cc1 (centres undefined)	-3%	-23%	-4%	-1%	?	-1%	2	4%	35µM*
COCCN1C(=O)c2ccccc2C(C(=O)Nc2nccs2)C12CCCCC2 (centres undefined)	nt	50%	nt	nt	nt	nt	nt	nt	nt
O=S1(=O)c2ccccc2N(Cc2ccccc2F)c2ccccc21	42%	-1%	-2%[57.1 µM]	-3%	-13%	-5%[57.1 µM]	nt	nt	nt
O=[N+]([O-])c1ccc(S(=O)(=O)c2ccccc2)nc1	-14%	-14%	?	-13%	2%	13%[57.1 µM]	nt	nt	nt

Screening results (PubChem)
